# The campaign covered roughly 310,000 compounds. About 14,000 (4.5%) showed an effect of 50% or more. The effect is printed as a negative number. The sample holds strong results, similar compounds and a random draw of the others, so the mix is not that of the screen.
# Target: human ether-à-go-go-related gene (hERG) potassium channel (human, UniProt Q12809)
# Assay: primary screen, population patch clamp on CHO cells stably expressing hERG; higher = less effect of the substance
# 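Note: peak tail current of the secondary pulse compared with the same well before compound.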
# Chain of human ether-à-go-go-related gene (hERG) potassium channel (Q12809 whole entry, looked up): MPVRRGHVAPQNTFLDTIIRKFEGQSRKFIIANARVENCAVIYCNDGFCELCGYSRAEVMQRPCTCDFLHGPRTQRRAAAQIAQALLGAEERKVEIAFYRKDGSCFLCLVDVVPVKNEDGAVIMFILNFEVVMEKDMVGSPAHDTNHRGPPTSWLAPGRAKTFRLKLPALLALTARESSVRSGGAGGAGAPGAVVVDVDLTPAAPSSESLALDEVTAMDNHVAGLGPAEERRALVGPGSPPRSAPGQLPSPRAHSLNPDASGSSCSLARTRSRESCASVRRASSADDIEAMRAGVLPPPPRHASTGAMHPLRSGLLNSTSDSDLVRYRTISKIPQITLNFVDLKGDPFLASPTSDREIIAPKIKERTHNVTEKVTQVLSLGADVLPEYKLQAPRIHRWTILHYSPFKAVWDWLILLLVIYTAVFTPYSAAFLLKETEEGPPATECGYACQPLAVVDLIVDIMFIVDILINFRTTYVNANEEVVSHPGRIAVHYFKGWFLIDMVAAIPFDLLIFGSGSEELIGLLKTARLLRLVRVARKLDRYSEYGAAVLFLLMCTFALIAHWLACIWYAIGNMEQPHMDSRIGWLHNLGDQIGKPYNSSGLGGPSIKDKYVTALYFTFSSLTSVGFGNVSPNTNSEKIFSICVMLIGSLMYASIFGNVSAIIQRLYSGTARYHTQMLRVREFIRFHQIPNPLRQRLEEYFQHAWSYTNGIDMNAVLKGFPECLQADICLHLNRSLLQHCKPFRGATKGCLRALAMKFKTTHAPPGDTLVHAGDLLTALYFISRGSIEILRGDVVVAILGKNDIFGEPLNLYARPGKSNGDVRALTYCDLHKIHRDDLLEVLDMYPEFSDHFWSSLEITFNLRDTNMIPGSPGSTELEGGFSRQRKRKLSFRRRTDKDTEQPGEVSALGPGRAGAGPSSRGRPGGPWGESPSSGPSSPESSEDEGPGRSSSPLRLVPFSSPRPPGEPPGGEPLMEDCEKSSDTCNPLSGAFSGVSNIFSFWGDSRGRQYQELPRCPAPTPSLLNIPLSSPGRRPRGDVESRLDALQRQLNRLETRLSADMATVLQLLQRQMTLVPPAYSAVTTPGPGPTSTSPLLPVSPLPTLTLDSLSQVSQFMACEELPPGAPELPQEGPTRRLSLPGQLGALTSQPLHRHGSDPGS
row,SMILES,"hERG current change (%, negative = inhibition) at 10uM"
1,CN1C(=O)C(C)(C)c2cc(S(=O)(=O)N3CCCC(C(=O)NCc4ccccc4Cl)C3)ccc21 (centres unmarked),2.18%
2,CC(=O)c1cnc(Nc2nc(C)c3ccccc3n2)nc1C,17.3%
3,CCOc1ccc(S(=O)(=O)N2CCN(C(=O)c3ccncc3)CC2)cc1,4.67%
4,CCCc1cc(=O)[nH]c(SCC(=O)c2cc(C)n(CC(F)(F)F)c2C)n1,7.55%
5,CCN1CCCC(OC(=O)c2cc(-c3ccccc3Cl)nc3ccccc23)C1.Cl (centres unmarked),-65.3%
6,CCN(CC(=O)N1CCCC1)S(=O)(=O)c1ccc(Br)cc1,13.5%
7,COc1ccc(-c2nn(-c3ccccc3)cc2C(=O)NC(=S)N2CCOCC2)cc1OC,30.1%
8,COc1ccc(-c2nnc(SCC(N)=O)n2N)cc1,6.29%
9,CCc1ccc(NC(=O)c2ccccc2Br)cc1,-11.2%
10,COc1ccc(CNC(=O)C(C)N2CCN(S(=O)(=O)c3ccccc3F)CC2)cc1 (centres unmarked),-15.9%
11,CCn1cc(CN2CCN(Cc3cccc(OC)c3)C(CCO)C2)c(C)n1 (centres unmarked),-14.4%
12,COc1ccccc1NC(=O)CSc1nc2c(sc3ccccc32)c(=O)n1CCN(C)C.Cl,11.5%
13,CCCCNC(=O)CSc1cc(=O)n(C)c2ccccc12,4.11%
14,O=C1CC(N2CCN(C/C=C/c3ccccc3)CC2)C(=O)N1CCc1ccccc1 (centres unmarked),-58.1%
15,Cc1cc(-c2nnc3n2N=C(c2ccccc2)CS3)n[nH]1,-22.7%
16,Cc1cccn2c(=O)c3cc(C(=O)NC(C)c4ccccc4)c(=N)n(CCCn4ccnc4)c3nc12 (centres unmarked),-68.1%
17,O=C1CCN(C(=O)Nc2cccc(Cl)c2)N1,14.1%
18,COc1nccc(C(F)(F)F)c1C(=O)NC(=O)Nc1ccccc1,-8.51%
19,O=C(CSc1nc2c([nH]c3ccccc32)c(=O)n1-c1ccccc1)NCC1CCCO1 (centres unmarked),3.52%

row,SMILES,"hERG current change (%, negative = inhibition) at 10uM"
1,CCC(=O)c1ccc(N2CCCCC2)c(F)c1,8.26%
2,COc1ccc(CNCCCSc2ncccn2)cc1OC.Cl,11.9%
3,O=C(NCCS(=O)(=O)N1CCc2ccccc2C1)c1ccccc1,-23%
4,Cc1cc(C(=O)NCCC(c2ccccc2)c2ccccc2)c(C)o1,-17.5%
5,O=C(C1CCN(c2ncnc3c2sc2cccc(F)c23)CC1)N1CCCC1,-19.7%
6,O=C(c1cc(-c2ccc(O)cc2)on1)N1CCCc2ccccc21,-29.5%
7,COc1cccc(NC(=O)C2CCN(C(=O)[C@@H]3Cc4ccccc4CN3)CC2)c1,-48.1%
8,Cc1ccc(-c2csc3ncnc(N4CCN(C(=O)c5ccccc5)CC4)c23)cc1,-30.5%
9,COc1ccc(C(=O)N(C)CCCC2CCCC2)cc1OC1CCN(C(C)=O)CC1,-32.2%
10,COc1ccc2c(c1)c(C(=O)N/N=C/c1ccc(OC)c(OC)c1)c(C)n2C,-39.2%
11,CC1CCCN(c2ncnc3c2cnn3-c2ccccc2)C1 (centres unmarked),-1.2%
12,COc1cc(NC(=O)c2ccc3snnc3c2)cc(OC)c1,13.5%
13,COC(=O)c1ccccc1NC(=O)c1cnn2cccnc12,13%
14,Cc1cccc([C@@H]2C[C@H]3CN(Cc4cccc(Cl)c4)C(=O)[C@]34CCCN24)n1,-55%
15,COc1ccc2[nH]c(=O)c(CN(Cc3cccnc3)C(=O)Nc3ccccc3)cc2c1,-54.6%
16,COc1ccc(C(=O)Nc2nc3ccccc3s2)cc1OC,-65.8%
17,O=CN1CCN(C(C(=O)NC2CCCCC2)c2ccc(Cl)cc2)CC1 (centres unmarked),-15%
18,O=C(O)C(=O)O.O=C(c1cccnc1)N1CCN(Cc2ccccc2Br)CC1,4.7%
19,O=C(N[C@H]1CC1c1ccccc1)c1ccc([N+](=O)[O-])cc1 (some centres unmarked),-6.56%

row,SMILES,"hERG current change (%, negative = inhibition) at 10uM"
1,O=c1c2[nH]c3ccccc3c2ncn1Cc1ccccn1,-0.569%
2,COC(=O)c1cc2c(N)c(C(=O)c3ccc(Cl)cc3)sc2nc1C(OC)OC,-69.6%
3,Cc1ccc(CSCc2ccc(C(=O)NC3CCCC3)o2)cc1,-18.2%
4,Cc1ccc(-n2c3c(c(O)c(-c4ccccc4)c2=O)C(=O)CC(C)(C)C3)cc1,-55.2%
5,CCN(Cc1ccncc1)C(=O)c1cc(COc2ccc(F)cc2Cl)on1,-44%
6,Cc1ccccc1NC(=O)Cn1c(C)nc2ccc(N)cc2c1=O,7.11%
7,Cc1cc(Cl)ccc1NC(=O)CN1CCN(C(=O)c2ccco2)CC1,-73.6%
8,CN(C(=O)c1ccc(NC(=O)Cc2ccc(NC(=O)C3CCN(C(=O)CCc4ccccc4)CC3)cc2)cc1)C1CC1,9.51%
9,CCOC(=O)c1sc2ncnc(N3CCN(C(=O)OCC)CC3)c2c1C,-53.4%
10,Cc1cccc(-n2c(SCC(=O)O)nc3sc4c(c3c2=O)CCCC4)c1,16.6%
11,COCCCN(C(C)=O)c1nc(-c2ccc(OC)cc2)cs1,-16.5%
12,Cc1c[n+]([O-])n(-c2ccc(C(=O)O)cc2)n1,0.473%
13,CCOC(=O)CN1C(=O)C(Sc2n[nH]c(-c3cccc(C)c3)n2)CCc2ccccc21 (centres unmarked),6.35%
14,CCN1C(=O)/C(=C/c2cccs2)N(C)C1=S,-7.99%
15,O=C(O)CSCC(=O)N1CCN(c2ncnc3scc(-c4ccccc4)c23)CC1,25.4%
16,S=C(Nc1ccc(Cl)cc1)N(CCCN1CCOCC1)Cc1cccs1,-32.4%
17,COc1cc(C(CCN2CCCC2)c2c(OC)cc(OC)c3ccc(=O)oc23)cc(OC)c1OC (centres unmarked),-69.2%
18,CN(Cc1ccccc1)Cc1nc2c(c(=O)n(C)c(=O)n2C)n1CCCc1ccccc1,-50.3%
